# Compound activity: PubChem, National Center for Advancing Translational Sciences (NCATS)
# In the library only some 11% were active in any assay of this set; here they are far more common.
# NIH3T3 tox – Cytotoxic Profiling in NIH 3T3 Cell Line of Diverse Libraries Using Quantitative High-Throughput Screening; NIH 3T3 viability, CellTiter-Glo ATP luminescence, 48-72 h; Potency, µM (series often up to 96.7 µM), without a hit: at the top dose activity change, negative = cytotoxicity, actives largely listed as inhibitors; actives 4.3% (n = 94,000); AID 1345082, 2018; further: nearly all actives have a fitted effect of over 55% in size
#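 First NIH 3T3 cells are plated at 400 cells/well; next compound is pinned in; then plates incubate 48 or 72 hr at 37 °C; finally CellTiter-Glo is added and luminescence read after 10 min.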
# Luciferase inh – Firefly luciferase inhibition profiling of diverse chemical library using quantitative high-throughput screening; purified P. pyralis luciferase, luminescence, biochemical; Potency, µM (series often up to 115 µM), usual class: inhibitors; actives 2.5% (n = 76,000); further: nearly all actives have a fitted effect of over 65% in size
#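 Luminescence read by CCD imager after adding enzyme (10nM final) to wells holding compound, titrated in qHTS. Substrates 10uM each D-luciferin and ATP; buffer 50mM Tris acetate pH 7.5, 10mM Mg acetate, Tween-20, BSA.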
# HEK293 tox – Cytotoxic Profiling in HEK 293 Cell Line of Diverse Libraries Using Quantitative High-Throughput Screening | actives 6.6% (n = 94,000) | HEK 293 viability, ATP luminescence (CellTiter-Glo), 48-72 h | Potency, µM (highest dose often 115 µM), without a hit: top-dose activity change, negative = cytotoxicity, usual class: inhibitors | AID 1345083, 2018; further: nearly all actives have a fitted effect of over 60% in size
#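 Pintool-delivered compounds were incubated with HEK 293 cells (250 cells/well) at 37 degree Celsius for 48 or 72 hr. ATP-dependent luminescence (CellTiter-Glo) then reported remaining viable cells.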
# NPR1 antag – Natriuretic polypeptide receptor (hNpr1) antagonism - Primary qHTS. Atrial natriuretic peptide receptor 1 (Homo sapiens), P16066. HEK293 hNpr1 GloSensor cGMP, ANP-stimulated luminescence. Potency, µM (top dose mostly 46.3 µM), inactives show top-dose activity change, negative = inhibition, hits mostly inhibitors. actives 1.6% (n = 76,000). AID 1347048, 2019; calls by dose curve; further: nearly all actives have a fitted effect of over 60% in size
#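 HEK293 cells stably expressing human Npr1 and cGMP GloSensor pGS-40F, loaded 2 h with 2% GloSensor reagent, given compound 30 min at room temperature. Luminescence read before and 20 min after 0.1 nM hNppA.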
# Numbers without * were called inactive; i = inactive; ? = inconclusive; . = no result given; [ ] = remark or other dose. Unless noted, the call rests on the fitted dose curve; in most records, active means well fitted curve in the direction sought with a large enough effect; inconclusive means small, poorly fitted or top-dose-only effect, or another doubt; inactive means no such curve, though single readings can be large; an effect the other way counts as inactive or inconclusive. On the % scale 0 is the no-effect control and ±100 the full control effect; potency means the concentration at half of the fitted maximal effect.
SMILES,NIH3T3 tox,Luciferase inh,HEK293 tox,NPR1 antag
CCNC(=O)OC1CCN(C(=O)c2ccc3c(c2)OCCCO3)CC(=O)N(C)c2ccccc21 (centres undefined),?,.,-9.9%,.
O=C(NCCNC(=O)c1ccc(-c2cncnc2)cc1)Nc1ccccc1F,-14.2%,.,4.3%,.
COCCCNC(=O)C(C)(C)Oc1nn(Cc2cccc(Cl)c2)c2ccccc12,?,i,?,?
COc1ccc(C(=O)N2CCCN(c3ccc4nnc(C)n4n3)CC2)cc1,-1.6%,.,-2.0%,.
Cc1ccc(Nc2ccnc(N3CCN(C(=O)Cc4ccc(F)cc4)CC3)n2)cc1,31.6µM*,.,?,.
CCCN(C)c1nccnc1OC1CCN(C(=O)CC(C)C)C1 (centres undefined),-26.9%,17.8µM*,?,-11.3%
COC(=O)c1cn([C@H]2CO[C@H]3[C@@H]2OC[C@H]3OC(=O)Nc2ccc(C(C)(C)C)cc2)nn1,-0.8%[174 µM],i,-9.0%[172 µM],2.3%[70.6 µM]
CC(C)C(=O)N1CCN(c2nc3c(s2)CC(C(=O)NCCc2cccs2)CC3)CC1 (centres undefined),-23.2%,i,79.4µM*,-9.1%
O=C(C1CC1)N1CCC(C(=O)N2CCC(c3ccccc3)CC2)CC1,?,.,-25.6%[172 µM],.
Cn1ncc2c(C(=O)NCCc3ccc(Cl)cc3)cc(-c3ccsc3)nc21,?,.,-28.9%,.
CN(C)c1ccc(CN2CCCC3(C2)C(=NC2CCCCC2)NC(=O)N3c2cc(F)cc(F)c2)cc1 (centres undefined),?,.,79.4µM*,.
C=CCn1cc2c3c(cccc31)[C@H](CC(C)C)N[C@H](C(=O)NC1CCC1)C2,?,i,63.1µM*,-4.6%[70.6 µM]
COc1ccc(-c2cccc(C(=O)N3CCN(C(C)=O)CC3)c2)nn1,-13.8%,.,-13.7%,.
Cc1cc2cc(-c3c(C)noc3C)nc(NC3CCN(C)CC3)c2o1,35.5µM*,i,100µM*,3.8%[70.6 µM]
COCc1cccc(-c2ccc3ncn(-c4ccc(F)cc4F)c(=O)c3n2)c1,?,i,-23.2%[172 µM],4.2%[70.6 µM]
CN1C(=O)N(CCc2ccccc2)C(=O)C12CCN(Cc1cn[nH]c1-c1ccc(F)cc1)CC2,-25.7%,i,?,5.3%
COc1ccccc1C(=O)NC[C@@H]1C=C(C)[C@H](Cc2nc3ccncc3[nH]2)C[C@H]1C(C)C,?,i,35.5µM*,-18.5%[70.6 µM]
COc1cccc(-c2ccc(C(=O)NCCN[S+](=O)([O-])c3ccccc3)cc2)c1,?,.,44.7µM*,.
COc1ccc(-c2cn3cc(C(=O)N4CCOCC4)nc3s2)cc1,?,.,63.1µM*,.
Cc1ccsc1C(=O)C1CCCN(Cc2cc(F)ccc2-n2cccn2)C1 (centres undefined),?,i,39.8µM*,-2.4%
O=C(C1CCCN1[S+](=O)([O-])c1ccccc1)N1CCC(N2Cc3cccn3C2=O)CC1 (centres undefined),-29.0%,.,-7.3%,.
OCC1CN(Cc2cc(F)cc(Br)c2)CC12CCNCC2 (centres undefined),?,i,31.6µM*,1.9%
CN(C)c1cccc(C(=O)NC2CCCN(c3cc(-c4ccc(F)cc4)[nH]n3)C2)c1 (centres undefined),?,15.8µM*,?,-10.1%
Cc1cc(C)c(CNC(=O)c2nc(-c3ccc(F)cc3)cc3c2ccn3C(C)C)c(=O)[nH]1,44.7µM*,i,50.1µM*,2.7%[70.6 µM]
COCC(=O)N1CC(N2C(=O)c3c(c(C)nn3-c3ccccc3)C2C2CC2)C1 (centres undefined),112µM*,.,-13.6%[172 µM],.
SMILES,NIH3T3 tox,Luciferase inh,HEK293 tox,NPR1 antag
Cc1ccc(-c2cc(N3CCC(CNC(=O)c4ccc[nH]4)CC3)n[nH]2)cc1,?,?,?,-1.0%
Cc1cc(F)ccc1OC1CN(Cc2ccc(C(F)(F)F)cc2)C1,?,i,100µM*,-20.6%[70.6 µM]
CCn1cc(S(=O)(=O)N2CCC(F)(c3nc(-c4ccncc4)no3)CC2)cn1,?,.,44.7µM*,.
Cc1noc(-c2ccccc2Cl)c1C(=O)NCCC(c1ccccc1)c1ccccc1,28.2µM*,i,25.1µM*,-4.9%
COc1cc(CNC(=O)c2cc(-c3ccc(F)cc3)cc3ncn(C)c23)ccn1,?,?,?,-10.5%[70.6 µM]
C[C@]1(CO)C2CC[C@@H](O)[C@@H](CC(=O)N3CCC[C@H]3CO)[C@]2(C)CC[C@H]1OC(=O)Nc1ccccc1 (some centres undefined),-19.1%,i,-3.8%,-9.7%
